Results from the supplement of paper PMC11732987, “Enantioselective OTUD7B fragment discovery through chemoproteomics screening and high-throughput optimisation” (Communications Chemistry, 2025).

Experiments:
Experiment in all cases: log2 ratio of Biotin-Ahx-Ub-VS probe labelling (fragment/DMSO); higher = less target engagement (more negative = stronger competition), active = hit call of the paper (q ≤ 0.05, log2 ratio ≤ -1)
Conditions in all cases: compound concentration: 200 uM; treatment time: 3 h
USP19 = biological target: T1, USP19 (UniProt O94966)
T1 sequence (whole entry): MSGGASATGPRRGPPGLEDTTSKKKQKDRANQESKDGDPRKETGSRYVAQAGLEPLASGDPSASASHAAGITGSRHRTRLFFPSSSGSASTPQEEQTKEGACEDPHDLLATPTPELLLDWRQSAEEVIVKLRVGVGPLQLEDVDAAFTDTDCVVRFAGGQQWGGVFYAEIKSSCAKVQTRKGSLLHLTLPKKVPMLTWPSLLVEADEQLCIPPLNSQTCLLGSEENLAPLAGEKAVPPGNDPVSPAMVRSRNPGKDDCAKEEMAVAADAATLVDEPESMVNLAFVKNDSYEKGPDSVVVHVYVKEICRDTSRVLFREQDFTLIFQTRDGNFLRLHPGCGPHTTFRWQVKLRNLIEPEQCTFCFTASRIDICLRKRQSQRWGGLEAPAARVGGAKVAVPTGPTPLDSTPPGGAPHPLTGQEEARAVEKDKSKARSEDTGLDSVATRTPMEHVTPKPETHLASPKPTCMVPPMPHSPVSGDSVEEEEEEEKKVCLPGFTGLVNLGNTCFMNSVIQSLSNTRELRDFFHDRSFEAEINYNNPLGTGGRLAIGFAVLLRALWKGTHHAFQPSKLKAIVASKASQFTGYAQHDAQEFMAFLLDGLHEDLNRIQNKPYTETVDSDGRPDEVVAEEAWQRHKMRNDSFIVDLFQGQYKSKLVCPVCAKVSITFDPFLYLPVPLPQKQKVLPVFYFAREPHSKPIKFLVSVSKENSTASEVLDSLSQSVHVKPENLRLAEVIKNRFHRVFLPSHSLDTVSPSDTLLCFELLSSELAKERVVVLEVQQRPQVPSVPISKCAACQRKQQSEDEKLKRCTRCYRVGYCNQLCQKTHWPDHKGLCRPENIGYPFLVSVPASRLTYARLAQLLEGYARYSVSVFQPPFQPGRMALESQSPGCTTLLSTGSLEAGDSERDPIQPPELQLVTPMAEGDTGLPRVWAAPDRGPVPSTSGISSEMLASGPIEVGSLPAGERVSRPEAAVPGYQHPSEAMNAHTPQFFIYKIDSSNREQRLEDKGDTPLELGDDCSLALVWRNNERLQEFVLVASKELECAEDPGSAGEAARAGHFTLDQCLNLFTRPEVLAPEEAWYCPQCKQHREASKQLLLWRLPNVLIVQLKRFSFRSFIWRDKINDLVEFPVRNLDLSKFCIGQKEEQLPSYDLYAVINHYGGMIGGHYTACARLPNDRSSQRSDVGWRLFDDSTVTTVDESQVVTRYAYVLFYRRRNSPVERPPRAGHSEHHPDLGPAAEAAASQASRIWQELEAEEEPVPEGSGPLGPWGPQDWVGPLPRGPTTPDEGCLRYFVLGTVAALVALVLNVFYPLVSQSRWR
Summary of the method: (§1)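 The table lists average log2 ratios of fragment over vehicle, from an unpaired t-test on global-median-normalised Spectronaut label-free quantities. Proteins with ≥2 unique peptides were used. Samples were HEK293T lysate (495 µg) treated in triplicate with fragment at 200 µM or vehicle for 3 h, then with Biotin-Ahx-Ub-VS (0.5 µM final) for 1 h, with labelled DUBs NeutrAvidin-enriched and run by diaPASEF LC-MS/MS.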

USP22 = biological target: T2, USP22 (UniProt Q9UPT9)
T2 sequence (whole entry): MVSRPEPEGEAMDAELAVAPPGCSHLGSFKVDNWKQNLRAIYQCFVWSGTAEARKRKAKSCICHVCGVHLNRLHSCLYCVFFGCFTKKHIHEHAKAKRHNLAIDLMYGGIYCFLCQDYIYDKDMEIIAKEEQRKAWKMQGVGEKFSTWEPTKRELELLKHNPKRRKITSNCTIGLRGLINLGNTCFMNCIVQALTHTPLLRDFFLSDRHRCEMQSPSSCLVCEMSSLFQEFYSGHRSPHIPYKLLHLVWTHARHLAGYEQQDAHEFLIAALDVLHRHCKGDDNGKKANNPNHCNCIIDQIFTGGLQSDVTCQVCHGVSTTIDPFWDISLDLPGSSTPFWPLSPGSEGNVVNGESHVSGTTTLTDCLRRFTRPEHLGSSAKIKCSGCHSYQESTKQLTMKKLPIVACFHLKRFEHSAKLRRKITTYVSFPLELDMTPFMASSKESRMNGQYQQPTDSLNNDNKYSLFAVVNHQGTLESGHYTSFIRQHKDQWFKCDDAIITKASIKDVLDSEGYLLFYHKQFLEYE
Summary of the method: as §1

USP24 = USP24 (UniProt Q9UPU5)
Summary of the method: as §1

USP25 = biological target: T3, USP25 (UniProt Q9UHP3)
T3 sequence (whole entry): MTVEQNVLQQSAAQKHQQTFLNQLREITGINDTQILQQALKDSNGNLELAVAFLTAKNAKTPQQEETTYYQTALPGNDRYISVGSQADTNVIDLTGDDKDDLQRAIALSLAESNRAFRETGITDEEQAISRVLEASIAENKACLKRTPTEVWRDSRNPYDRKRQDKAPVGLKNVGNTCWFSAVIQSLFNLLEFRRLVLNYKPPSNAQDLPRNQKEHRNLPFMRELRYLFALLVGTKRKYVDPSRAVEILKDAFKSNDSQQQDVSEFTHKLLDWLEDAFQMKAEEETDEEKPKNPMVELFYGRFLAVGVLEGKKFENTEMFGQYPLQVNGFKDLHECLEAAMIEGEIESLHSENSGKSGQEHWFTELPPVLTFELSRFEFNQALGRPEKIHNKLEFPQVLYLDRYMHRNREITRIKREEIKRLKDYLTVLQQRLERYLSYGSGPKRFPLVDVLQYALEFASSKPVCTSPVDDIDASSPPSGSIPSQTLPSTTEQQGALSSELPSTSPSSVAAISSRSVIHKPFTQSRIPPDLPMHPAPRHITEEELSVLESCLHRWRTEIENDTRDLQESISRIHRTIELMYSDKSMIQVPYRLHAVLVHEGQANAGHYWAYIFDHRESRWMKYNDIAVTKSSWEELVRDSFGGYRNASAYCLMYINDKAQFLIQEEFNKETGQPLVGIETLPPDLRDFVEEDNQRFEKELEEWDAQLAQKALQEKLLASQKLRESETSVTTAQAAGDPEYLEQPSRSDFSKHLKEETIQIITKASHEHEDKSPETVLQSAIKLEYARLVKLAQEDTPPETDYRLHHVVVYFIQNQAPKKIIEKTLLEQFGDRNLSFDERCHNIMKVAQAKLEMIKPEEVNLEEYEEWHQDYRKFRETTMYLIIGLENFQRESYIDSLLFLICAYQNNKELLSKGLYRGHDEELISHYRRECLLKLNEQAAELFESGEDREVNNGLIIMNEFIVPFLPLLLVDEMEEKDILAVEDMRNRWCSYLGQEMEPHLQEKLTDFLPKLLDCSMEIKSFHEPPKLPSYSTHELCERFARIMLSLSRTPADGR
Summary of the method: as §1

USP28 = biological target: T4, USP28 (UniProt Q96RU2)
T4 sequence (whole entry): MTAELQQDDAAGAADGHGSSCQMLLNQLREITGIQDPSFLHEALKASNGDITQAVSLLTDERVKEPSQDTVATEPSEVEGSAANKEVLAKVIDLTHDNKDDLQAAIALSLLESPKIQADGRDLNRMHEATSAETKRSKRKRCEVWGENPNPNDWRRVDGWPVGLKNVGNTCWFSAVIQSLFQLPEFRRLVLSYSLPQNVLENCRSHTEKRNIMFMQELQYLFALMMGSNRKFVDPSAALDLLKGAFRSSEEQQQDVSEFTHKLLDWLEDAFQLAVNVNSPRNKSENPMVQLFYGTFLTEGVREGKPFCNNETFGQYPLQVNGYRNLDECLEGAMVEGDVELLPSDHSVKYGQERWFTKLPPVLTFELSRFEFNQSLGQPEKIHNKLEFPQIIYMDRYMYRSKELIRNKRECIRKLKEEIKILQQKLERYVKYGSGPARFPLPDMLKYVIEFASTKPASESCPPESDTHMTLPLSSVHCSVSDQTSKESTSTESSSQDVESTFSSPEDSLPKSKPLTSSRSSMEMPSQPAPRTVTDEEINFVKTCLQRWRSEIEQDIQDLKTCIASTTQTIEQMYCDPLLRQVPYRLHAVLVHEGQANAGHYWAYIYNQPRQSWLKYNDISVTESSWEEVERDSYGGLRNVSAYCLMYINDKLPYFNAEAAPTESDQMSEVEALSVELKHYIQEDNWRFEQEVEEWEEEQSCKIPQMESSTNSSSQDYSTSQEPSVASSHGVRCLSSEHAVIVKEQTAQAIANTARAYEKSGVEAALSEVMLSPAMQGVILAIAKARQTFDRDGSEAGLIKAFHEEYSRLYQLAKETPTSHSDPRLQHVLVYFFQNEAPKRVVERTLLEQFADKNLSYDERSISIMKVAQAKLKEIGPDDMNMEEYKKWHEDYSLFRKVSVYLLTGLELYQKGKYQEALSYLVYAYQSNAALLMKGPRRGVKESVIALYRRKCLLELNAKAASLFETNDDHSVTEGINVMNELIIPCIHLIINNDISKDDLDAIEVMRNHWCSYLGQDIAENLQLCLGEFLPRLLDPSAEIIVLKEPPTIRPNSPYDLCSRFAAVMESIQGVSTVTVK
Summary of the method: as §1

Measured: log2 ratio of Biotin-Ahx-Ub-VS probe labelling

USP24, sequence (Q9UPU5 whole entry): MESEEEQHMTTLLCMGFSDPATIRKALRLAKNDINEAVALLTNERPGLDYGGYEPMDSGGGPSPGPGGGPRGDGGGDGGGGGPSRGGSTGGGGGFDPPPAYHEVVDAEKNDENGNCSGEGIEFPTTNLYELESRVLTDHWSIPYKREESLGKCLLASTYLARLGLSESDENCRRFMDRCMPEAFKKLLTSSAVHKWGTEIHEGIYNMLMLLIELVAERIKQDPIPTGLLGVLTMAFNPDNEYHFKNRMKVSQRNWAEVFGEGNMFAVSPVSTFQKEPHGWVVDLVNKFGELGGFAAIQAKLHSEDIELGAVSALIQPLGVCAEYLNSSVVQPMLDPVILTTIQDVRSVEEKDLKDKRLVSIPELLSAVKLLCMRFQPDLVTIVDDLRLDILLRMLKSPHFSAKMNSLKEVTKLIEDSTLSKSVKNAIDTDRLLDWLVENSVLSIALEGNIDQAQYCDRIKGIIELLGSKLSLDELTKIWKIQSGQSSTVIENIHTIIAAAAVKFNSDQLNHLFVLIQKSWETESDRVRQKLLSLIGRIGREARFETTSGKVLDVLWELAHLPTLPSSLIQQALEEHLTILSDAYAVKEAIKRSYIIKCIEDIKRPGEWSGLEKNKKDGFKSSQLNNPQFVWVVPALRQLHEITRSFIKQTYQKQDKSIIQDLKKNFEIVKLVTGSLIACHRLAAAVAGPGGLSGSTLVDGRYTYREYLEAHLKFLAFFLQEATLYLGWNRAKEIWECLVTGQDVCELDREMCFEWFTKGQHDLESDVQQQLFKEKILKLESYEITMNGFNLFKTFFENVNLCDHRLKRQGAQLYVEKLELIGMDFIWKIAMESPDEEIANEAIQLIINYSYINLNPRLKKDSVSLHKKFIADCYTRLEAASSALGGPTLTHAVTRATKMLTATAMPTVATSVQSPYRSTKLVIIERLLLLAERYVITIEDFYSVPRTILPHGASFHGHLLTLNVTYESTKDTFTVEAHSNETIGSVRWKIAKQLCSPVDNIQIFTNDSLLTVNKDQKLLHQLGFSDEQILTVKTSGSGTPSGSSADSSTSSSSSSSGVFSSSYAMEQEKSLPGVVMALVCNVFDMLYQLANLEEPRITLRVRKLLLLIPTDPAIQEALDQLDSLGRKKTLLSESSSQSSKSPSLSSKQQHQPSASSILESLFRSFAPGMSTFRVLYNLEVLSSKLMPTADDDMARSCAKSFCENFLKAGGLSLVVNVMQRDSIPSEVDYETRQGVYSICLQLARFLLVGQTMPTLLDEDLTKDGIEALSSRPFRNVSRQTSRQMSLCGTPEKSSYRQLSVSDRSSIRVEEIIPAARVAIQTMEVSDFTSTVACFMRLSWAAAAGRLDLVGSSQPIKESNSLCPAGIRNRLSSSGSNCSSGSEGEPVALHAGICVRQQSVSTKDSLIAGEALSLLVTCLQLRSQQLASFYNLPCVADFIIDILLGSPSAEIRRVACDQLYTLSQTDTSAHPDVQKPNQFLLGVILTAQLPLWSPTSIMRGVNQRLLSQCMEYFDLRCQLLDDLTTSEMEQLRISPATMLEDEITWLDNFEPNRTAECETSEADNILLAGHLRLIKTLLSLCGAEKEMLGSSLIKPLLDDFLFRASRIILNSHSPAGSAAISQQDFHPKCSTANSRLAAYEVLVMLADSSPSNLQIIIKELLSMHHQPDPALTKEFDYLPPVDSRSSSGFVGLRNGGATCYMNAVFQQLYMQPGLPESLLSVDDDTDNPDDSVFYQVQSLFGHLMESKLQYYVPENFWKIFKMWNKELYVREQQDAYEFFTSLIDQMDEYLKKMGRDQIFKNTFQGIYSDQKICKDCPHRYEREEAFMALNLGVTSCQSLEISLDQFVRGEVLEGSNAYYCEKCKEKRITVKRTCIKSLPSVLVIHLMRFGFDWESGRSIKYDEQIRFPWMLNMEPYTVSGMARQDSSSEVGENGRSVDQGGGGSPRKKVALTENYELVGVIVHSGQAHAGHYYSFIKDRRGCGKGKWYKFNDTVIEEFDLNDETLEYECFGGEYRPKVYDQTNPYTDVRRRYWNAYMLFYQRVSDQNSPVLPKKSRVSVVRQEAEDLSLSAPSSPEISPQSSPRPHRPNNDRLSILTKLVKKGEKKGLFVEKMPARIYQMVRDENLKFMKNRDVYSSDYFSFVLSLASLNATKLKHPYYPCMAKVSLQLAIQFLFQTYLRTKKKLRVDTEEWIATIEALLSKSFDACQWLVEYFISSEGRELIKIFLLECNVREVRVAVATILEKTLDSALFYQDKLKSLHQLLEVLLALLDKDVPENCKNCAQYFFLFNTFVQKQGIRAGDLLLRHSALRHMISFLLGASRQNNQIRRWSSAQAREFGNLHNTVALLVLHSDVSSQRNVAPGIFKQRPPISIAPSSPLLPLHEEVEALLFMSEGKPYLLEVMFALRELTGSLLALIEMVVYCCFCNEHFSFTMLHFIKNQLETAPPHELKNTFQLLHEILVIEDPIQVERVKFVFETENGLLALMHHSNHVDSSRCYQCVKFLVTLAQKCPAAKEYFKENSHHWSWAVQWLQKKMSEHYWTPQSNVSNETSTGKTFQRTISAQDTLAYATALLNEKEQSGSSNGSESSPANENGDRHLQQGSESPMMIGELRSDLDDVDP

CC(NC(=O)CCl)c1cc2n(n1)CCCC2.Cl (stereo not given)
inactive: USP19 -0.153 | USP22 0.0191 | USP24 -0.262 | USP25 -0.378 | USP28 -0.582
